{"source": "PubChem BioAssay", "key": {"[1]": {"test": "circadian clock period modulators, cell-based, LOPAC library, luminescence reporter (AID 2774)", "conditions": "circadian reporter cells, at 7 µM, actives lie on both sides"}, "[2]": {"system": "Hepatitis C virus NS3 helicase", "test": "HCV NS3 helicase inhibitors, primary screen, biochemical, fluorescence polarization, LOPAC1280 library (AID 687035; in the data active = inhibition above about 37%)", "conditions": "Purified HCV NS3 helicase, Cy5-dT15 ssDNA binding fluorescence polarization; stronger effect = higher value; concentration not given here"}, "[3]": {"test": "Cy5 fluorescence quenching or enhancement artefacts, artefact control for HCV NS3 helicase inhibitor project, biochemical, LOPAC1280 (AID 687037)", "conditions": "Cy5-DNA-NS3h complex fluorescence interference counterscreen"}, "[4]": {"system": "Aerobactin synthetase IucA (Klebsiella pneumoniae, hypervirulent)", "test": "IucA enzyme inhibition, biochemical, LOPAC library, absorbance readout (AID 1346212);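 also: 100% = no compound wells and 0% = no enzyme wells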", "conditions": "IucA enzyme assay, absorbance (OD) readout; stronger effect = lower value;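 tested at 8 µM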"}, "[5]": {"test": "sensitizers of A549 cells to miR-34 induction, primary screen, imaging, A549 dox-inducible miR-34, nuclei and caspase counts (AID 1347080;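 active = compounds whose cell count with miR-34 switched on is under 0.7 times the count with it off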)", "conditions": "A549 miR-34 inducible, Hoechst nuclei count, 48 h"}, "[6]": {"test": "viability rescue of complex I mutant cybrids, primary screen, cell-based, galactose medium, ATP luminescence (AID 1645843;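 active = z-score of at least 1.8 in each of two replicates, scored against plate mean and spread of sample wells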;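 also: positive z means more ATP and so rescue of galactose-driven cybrid death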)", "conditions": "complex I mutant cybrid cells, 72 h, stronger effect = higher value"}, "[7]": {"test": "hESC survival regulators, cell-based (AID 493140);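 also: cells exposed to compounds for four days before counting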", "conditions": "human embryonic stem cell survival screen; stronger effect = higher value"}, "[8]": {"test": "liver-stage malaria parasite growth inhibition, primary screen, cell-based, HepG2, luciferase luminescence, HepG2 viability (AID 624349; in the data active = parasite load remaining mostly below about 12%, no sharp cut-off; inactive = mostly above about 10%;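 also: 100% = mean of DMSO negative control wells on the same plate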)", "conditions": "P. berghei liver stage in HepG2, luciferase luminescence, concentration not given here; parasite load remaining: stronger effect = lower value; viability: measured here: HepG2 viability without parasites"}, "[9]": {"test": "phospholipid biosynthesis inhibitors in animal cells, primary screen, cell-based, LOPAC library, screen 4 (AID 1347384)", "conditions": "phospholipid biosynthesis inhibition screen, at 10 µM"}, "[10]": {"conditions": "measured here: relative caspase fold change +Dox/-Dox"}, "[11]": {"conditions": "measured here: total cells with miR-34 induction, stronger effect = lower value"}, "[12]": {"conditions": "measured here: total cells without miR-34 induction"}}, "note": "Where “and” joins values, the source holds several entries; their conditions need not be identical. Equal values may be shown once. Calls of active or inactive are those of the source. Unless noted, no rule for the calls is given here.", "data": [{"smiles": "Nc1ncnc2c1ncn2[C@@H]1O[C@H](COP(=O)(O)CP(=O)(O)OP(=O)(O)O)[C@H](O)C1O", "note": "(some centres not stated)", "values": [{"measurement": "period change", "setting": "[1]", "result": "0.01 h (inactive)"}, {"measurement": "inhibition", "setting": "[2]", "result": "-1% (inactive)"}, {"measurement": "fluorescence ratio (interference)", "setting": "[3]", "result": "1 (inactive)"}, {"measurement": "remaining activity", "setting": "[4]", "result": "111% (inactive)"}, {"measurement": "fold change", "setting": "[5]; stronger effect = lower value", "result": "1.06 (inactive)"}, {"measurement": "fold change", "setting": "[5]; [10]", "result": 0.784}, {"measurement": "cell count", "setting": "[5]; [11]", "result": 11200}, {"measurement": "cell count", "setting": "[5]; [12]", "result": 10600}, {"measurement": "z-score", "setting": "[6]", "result": "2.36 (active)"}]}, {"smiles": "C[N+]1(C)C2CC(OC(=O)[C@H](CO)c3ccccc3)CC1C1OC12", "note": "(some centres not stated)", "values": [{"measurement": "period change", "setting": "[1]", "result": "-0.095 hour (inactive) and 0.155 hour (inactive)"}, {"measurement": "inhibition", "setting": "[2]", "result": "-1% (inactive) and 0% (inactive)"}, {"measurement": "fluorescence ratio (interference)", "setting": "[3]", "result": "1 (inactive)"}, {"measurement": "remaining activity", "setting": "[4]", "result": "96.4% (inactive)"}, {"measurement": "fold change", "setting": "[5]; stronger effect = lower value", "result": "0.984 (inactive) and 1.04 (inactive)"}, {"measurement": "fold change", "setting": "[5]; [10]", "result": "0.938 and 1.11"}, {"measurement": "cell count", "setting": "[5]; [11]", "result": "10100 and 9050"}, {"measurement": "cell count", "setting": "[5]; [12]", "result": "10300 and 8720"}, {"measurement": "z-score", "setting": "[6]", "result": "0.475 (inactive) and 0.45 (inactive)"}]}, {"smiles": "N[C@H](CCCCCP(=O)(O)O)C(=O)O", "values": [{"measurement": "period change", "setting": "[1]", "result": "-0.025 h (inactive)"}, {"measurement": "remaining activity", "setting": "[4]", "result": "114% (inactive)"}]}, {"smiles": "C[C@@H]1O[C@H](C[N+](C)(C)C)CS1", "values": [{"measurement": "period change", "setting": "[1]", "result": "-0.11 h (inactive)"}, {"measurement": "inhibition", "setting": "[2]", "result": "-1% (inactive)"}, {"measurement": "fluorescence ratio (interference)", "setting": "[3]", "result": "1 (inactive)"}, {"measurement": "remaining activity", "setting": "[4]", "result": "81.1% (inactive)"}]}, {"smiles": "N#CC(C#N)=Cc1cc(O)c(O)c(O)c1", "values": [{"measurement": "period change", "setting": "[1]", "result": "-0.035 h (inactive)"}, {"measurement": "survival", "setting": "[7]", "result": "61.5 (inactive)"}, {"measurement": "remaining activity", "setting": "[4]", "result": "109% (inactive)"}]}, {"smiles": "O=[N+]([O-])/C=C/c1ccc2c(c1)OCO2", "values": [{"measurement": "parasite load remaining", "setting": "[8]", "result": "42.5% (inactive)"}, {"measurement": "viability", "setting": "[8]", "result": 65.7, "unit": "%"}, {"measurement": "inhibition", "setting": "[2]", "result": "-1% (inactive)"}, {"measurement": "fluorescence ratio (interference)", "setting": "[3]", "result": "1 (inactive)"}, {"measurement": "remaining activity", "setting": "[4]", "result": "107% (inactive)"}, {"measurement": "fold change", "setting": "[5]; stronger effect = lower value", "result": "1.45 (inactive)"}, {"measurement": "fold change", "setting": "[5]; [10]", "result": 0.546}, {"measurement": "cell count", "setting": "[5]; [11]", "result": 2000}, {"measurement": "cell count", "setting": "[5]; [12]", "result": 1380}, {"measurement": "outcome", "setting": "[9]", "result": "inactive"}, {"measurement": "z-score", "setting": "[6]", "result": "-0.995 (inactive)"}]}, {"smiles": "COc1ccc2c3c1O[C@H]1C(=O)CC[C@@]4(O)C(C2)N(CC2CC2)CCC314", "note": "(some centres not stated)", "values": [{"measurement": "period change", "setting": "[1]", "result": "-0.115 h (inactive)"}, {"measurement": "remaining activity", "setting": "[4]", "result": "120% (inactive)"}]}, {"smiles": "CN(N=O)c1cc(O)ccc1O", "values": [{"measurement": "period change", "setting": "[1]", "result": "0.05 h (inactive)"}, {"measurement": "inhibition", "setting": "[2]", "result": "-1% (inactive)"}, {"measurement": "fluorescence ratio (interference)", "setting": "[3]", "result": "1 (inactive)"}, {"measurement": "remaining activity", "setting": "[4]", "result": "103% (inactive)"}, {"measurement": "fold change", "setting": "[5]; stronger effect = lower value", "result": "1.03 (inactive)"}, {"measurement": "fold change", "setting": "[5]; [10]", "result": 1.21}, {"measurement": "cell count", "setting": "[5]; [11]", "result": 9960}, {"measurement": "cell count", "setting": "[5]; [12]", "result": 9640}, {"measurement": "z-score", "setting": "[6]", "result": "-1.04 (inactive)"}]}, {"smiles": "C[C@H]1OC[C@@H](C[N+](C)(C)C)O1", "values": [{"measurement": "period change", "setting": "[1]", "result": "-0.07 h (inactive)"}, {"measurement": "remaining activity", "setting": "[4]", "result": "81.5% (inactive)"}]}, {"smiles": "C[C@H](Cc1ccc2c(c1)OC(C(=O)O)(C(=O)O)O2)NC[C@H](O)c1cccc(Cl)c1", "values": [{"measurement": "period change", "setting": "[1]", "result": "0.1 h (inactive)"}, {"measurement": "inhibition", "setting": "[2]", "result": "-3% (inactive)"}, {"measurement": "fluorescence ratio (interference)", "setting": "[3]", "result": "1 (inactive)"}, {"measurement": "remaining activity", "setting": "[4]", "result": "117% (inactive)"}, {"measurement": "fold change", "setting": "[5]; stronger effect = lower value, cell number ratio, induced over uninduced", "result": "1.02 (inactive)"}, {"measurement": "fold change", "setting": "[5]; [10]", "result": 1.78}, {"measurement": "cell count", "setting": "[5]; [11]", "result": 10500}, {"measurement": "cell count", "setting": "[5]; [12]", "result": 10300}, {"measurement": "z-score", "setting": "[6]", "result": "0.755 (inactive)"}]}, {"smiles": "COC(=O)c1cc2c(cn1)[nH]c1ccccc12", "values": [{"measurement": "period change", "setting": "[1]", "result": "0.035 h (inactive)"}, {"measurement": "remaining activity", "setting": "[4]", "result": "104% (inactive)"}]}, {"smiles": "N[C@@H](CCl)C(=O)O", "values": [{"measurement": "period change", "setting": "[1]", "result": "0.125 h (inactive)"}, {"measurement": "inhibition", "setting": "[2]", "result": "-3% (inactive)"}, {"measurement": "fluorescence ratio (interference)", "setting": "[3]", "result": "1 (inactive)"}, {"measurement": "remaining activity", "setting": "[4]", "result": "104% (inactive)"}]}, {"smiles": "COc1cc(C=C(C#N)C#N)cc(O)c1O", "values": [{"measurement": "period change", "setting": "[1]", "result": "-0.12 h (inactive)"}, {"measurement": "remaining activity", "setting": "[4]", "result": "117% (inactive)"}]}, {"smiles": "O=P(O)(O)C(Cl)(Cl)P(=O)(O)O", "values": [{"measurement": "period change", "setting": "[1]", "result": "-0.115 h (inactive)"}, {"measurement": "inhibition", "setting": "[2]", "result": "-2% (inactive)"}, {"measurement": "fluorescence ratio (interference)", "setting": "[3]", "result": "1 (inactive)"}, {"measurement": "remaining activity", "setting": "[4]", "result": "94.8% (inactive)"}, {"measurement": "fold change", "setting": "[5]; stronger effect = lower value", "result": "0.966 (inactive) and 0.892 (inactive)"}, {"measurement": "fold change", "setting": "[5]; [10]", "result": "1.44 and 0.98"}, {"measurement": "cell count", "setting": "[5]; [11]", "result": "9450 and 9630"}, {"measurement": "cell count", "setting": "[5]; [12]", "result": "9790 and 10800"}, {"measurement": "z-score", "setting": "[6]", "result": "1.8 (inactive) and 0.645 (inactive)"}]}, {"smiles": "CC1Cc2cc3c(cc2C(c2ccc(N)cc2)=NN1)OCO3", "note": "(configuration not stated)", "values": [{"measurement": "period change", "setting": "[1]", "result": "0.09 h (inactive)"}, {"measurement": "remaining activity", "setting": "[4]", "result": "102% (inactive)"}]}, {"smiles": "CCCCCCC(C)(C)c1ccc([C@@H]2C[C@H](O)CC[C@H]2CCCO)c(O)c1", "values": [{"measurement": "period change", "setting": "[1]", "result": "0.01 h (inactive)"}, {"measurement": "inhibition", "setting": "[2]", "result": "-4% (inactive)"}, {"measurement": "fluorescence ratio (interference)", "setting": "[3]", "result": "1 (inactive)"}, {"measurement": "remaining activity", "setting": "[4]", "result": "106% (inactive)"}, {"measurement": "fold change", "setting": "[5]; stronger effect = lower value", "result": "0.915 (inactive)"}, {"measurement": "fold change", "setting": "[5]; [10]", "result": 0.979}, {"measurement": "cell count", "setting": "[5]; [11]", "result": 5170}, {"measurement": "cell count", "setting": "[5]; [12]", "result": 5640}]}]}
